From PubChem
This is a sample that favours compounds with a hit; in the whole collection about 5.8% have one here.
KB-3-1 cytotox = KB-3-1 parental cell cytotoxicity. Potency, µM (doses to about 46.1 µM), actives largely listed as cytotoxic. AID 1347075. KB-3-1 viability, CellTiter-Glo ATP luminescence, 72 h. 400,000 compounds, 1.4% hits; further: on the % scale 0 is the no-effect control and ±100 the full control effect; nearly all actives have a fitted effect of over 60% in size
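Multi-concentration cytotoxicity screen in KB-3-1 cells grown in DMEM lacking phenol red with 10% FBS. After 72 h at 37 °C with compound, ATP-dependent luminescence was recorded.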
PINK1 modulator = changes PINK1 expression. PINK1 immunofluorescence, high-content cytometry, 24 h. Potency, µM (top dose mostly 76.6 µM), for the others: at the top dose activation (PINK1 increase), actives largely listed as activators. 410,000 compounds, 0.2% hits. AID 624263; active means well fitted activation curve with a large enough effect; inconclusive means small, poorly fitted or top-dose-only effect; cell line not stated here; further: % of control where 0% means no effect; nearly all actives have a fitted effect of over 65% in size
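Stable cell line treated 24 h with compounds at 5 concentrations (CCCP controls), then fixed and immunostained for PINK1 plus nuclear and cell stains; PINK1 immunofluorescence quantified by laser-scanning microplate cytometry.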
KB-V1 MDR tox = KB-V1 MDR subline cytotoxicity; 400,000 compounds, 3.4% hits; AID 1347076; KB-V1 MDR cells viability, CellTiter-Glo, 72 h; Potency, µM (doses to about 46.1 µM), most hits filed as cytotoxic; further: on the % scale 0 is the no-effect control and ±100 the full control effect; nearly all actives have a fitted effect of over 60% in size
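KB-V1 MDR subline cells in DMEM (phenol-red free, 10% FBS) exposed to compounds in qHTS concentration series for 72 h at 37 degrees C. Viability read by CellTiter-Glo luminescence; concentration-effect curves fitted after normalization and correction.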
MCF10A rereplic = induces DNA re-replication in MCF 10a normal breast cells; Potency, µM (top dose mostly 46.1 µM), for the others: top-dose activity, positive = re-replication, usual class: activators; MCF 10A DNA re-replication, Hoechst nuclear intensity, 48 h; 350,000 compounds, 2.9% hits; AID 624296; further: % of control where 0% means no effect; nearly all actives have a fitted effect of over 50% in size
SW480 rerep = DNA re-replication induction in SW480 cells | Potency, µM (titrated, usually from 46.1 µM), for the others: at the highest dose re-replication activation, actives largely listed as activators | SW480 DNA re-replication, Hoechst DNA content imaging, 48 h | 340,000 compounds, 1.8% hits | AID 624297; further: % of control where 0% means no effect; nearly all actives have a fitted effect of over 55% in size
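Quantitative HTS format with DMSO vehicle controls; 48 hr drug incubation at 37 C, then 40 min Hoechst staining and scanning imager measurement at 405 nm excitation.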
12-LOX inh = inhibitors of human 12S-lipoxygenase ALOX12; AID 1671190; 580,000 compounds, 1.1% hits; purified 12hLO, xylenol orange hydroperoxide absorbance; Potency, µM (series often up to 108 µM), inactives show top-dose activity change, negative = inhibition, most hits filed as inhibitors; further: on the % scale 0 is the no-effect control and ±100 the full control effect
Target sequence (P18054 whole entry, looked up): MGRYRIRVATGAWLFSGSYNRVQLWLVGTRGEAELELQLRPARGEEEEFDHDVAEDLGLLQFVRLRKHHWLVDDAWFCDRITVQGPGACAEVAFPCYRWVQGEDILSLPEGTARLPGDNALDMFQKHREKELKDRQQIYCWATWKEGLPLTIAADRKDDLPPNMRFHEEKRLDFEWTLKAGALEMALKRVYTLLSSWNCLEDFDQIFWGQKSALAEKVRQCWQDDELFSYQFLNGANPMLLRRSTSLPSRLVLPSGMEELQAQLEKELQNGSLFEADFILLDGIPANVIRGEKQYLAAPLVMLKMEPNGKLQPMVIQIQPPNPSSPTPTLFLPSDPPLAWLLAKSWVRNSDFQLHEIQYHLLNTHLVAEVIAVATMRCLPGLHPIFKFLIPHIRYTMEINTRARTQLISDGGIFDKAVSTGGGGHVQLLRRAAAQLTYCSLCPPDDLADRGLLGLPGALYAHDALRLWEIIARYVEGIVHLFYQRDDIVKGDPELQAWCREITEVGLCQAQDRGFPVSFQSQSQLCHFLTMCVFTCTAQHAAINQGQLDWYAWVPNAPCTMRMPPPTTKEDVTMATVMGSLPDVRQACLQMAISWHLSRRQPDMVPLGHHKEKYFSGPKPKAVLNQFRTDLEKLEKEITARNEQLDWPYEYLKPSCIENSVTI
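Purified human 12hLO (150 nM final) in 25 mM Hepes, 0.01% Triton X-100, pH 7.0 was preincubated 15 min at room temperature with compound. Then 40 uM arachidonic acid was added, 30 min. Hydroperoxide was read by Fe-XO absorbance ratio 573/405 nm.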
Numbers without * were called inactive; i = inactive; u = inconclusive; x = no result shown; ! = not active in a repeat; [ ] = another dose, or the depositor's remark. Unless noted, the call rests on the fitted dose curve; in most records, active means well fitted curve in the direction sought with a large enough effect; inconclusive means small, poorly fitted or top-dose-only effect, or another doubt; inactive means no such curve, though single readings can be large; an effect the other way counts as inactive or inconclusive. Potency means the concentration at half of the fitted maximal effect.

SMILES | KB-3-1 cytotox | PINK1 modulator | KB-V1 MDR tox | MCF10A rereplic | SW480 rerep | 12-LOX inh
COCCn1cnc2ccc(-c3ccccc3Oc3ccccc3)nc2c1=O | x | x | x | x | x | 12.6%[176 µM]
CC(C)CC1C(=O)N(Cc2cn(Cc3ccco3)nn2)CCS(=O)(=O)N1Cc1ccc(-c2cccc(CO)c2)cc1 (stereo unspecified) | i | -0.2% | i | x | x | 22.4µM*
COc1cc(C2C(C#N)=C(N)Oc3cc(O)ccc32)cc2c1OCO2 (stereo unspecified) | u | 4.0% | u | u | -18.3% | u
COc1ccc(Cl)cc1NS(=O)(=O)c1ccc(S(=O)(=O)N2CCCC2)cc1 | i | 0.8%[38.3 µM] | i | -9.5% | 7.7% | 2.6%
Clc1ccc(OCc2nn3c(-c4ccncc4)nnc3s2)cc1 | i | 9.6% | 10.3µM* | 12.4% | -7.2% | 0.0%
O=c1[nH]c2ccc(NCc3ccc(-c4ccc(Br)cc4)o3)cc2[nH]1 | i | 4.7% | i | x | x | 10µM*
Cc1cccc(NS(=O)(=O)c2ccc(C(=O)N3CCN(c4ccccc4O)CC3)cc2)c1C | u | -1.8% | u | 23.1µM* | 1.3% | 336.8%
O=C(c1ccccc1)C(CCC(CN1CCOCC1)C(=O)c1ccccc1)CN1CCOCC1 (stereo unspecified) | 5.8µM* | -0.4% | 5.8µM* | 4.61µM* | u | u
Cc1ccc(Sc2ccc(NC(=O)c3cccc4ccccc34)cc2)c(C)c1 | x | x | x | x | x | -25.1%
Cn1nnnc1Sc1ncnc2scc(-c3ccc(-c4ccccc4)cc3)c12 | 14.6µM* | -1.1% | u | 8.2µM* | u | -1.1%
Cc1ccc(C)c(S(=O)(=O)N2CCCC2CNC(=O)C(=O)NC2CCCCCC2)c1 (stereo unspecified) | i | 1.1% | i | 27.9% | 0.4% | 13.2%
C=CCN(c1ccccc1)S(=O)(=O)c1cccc(C(=O)NCc2ccco2)c1 | i | 0.2% | 18.4µM* | 1.5% | 1.7% | -4.2%
C=CCn1c(N)c(C(=O)NCC2CCCO2)c2nc3ccccc3nc21 (stereo unspecified) | i | x | u | -7.2% | 9.2µM* | 2.5%
CN(CC(=O)NC(C)(C)C)C(=O)c1cc2ccc(Br)cc2[nH]1 | x | x | x | x | x | -23.0%
Cc1cc(N2CCC(C)CC2)nc(NCc2ccccc2)n1 | 13µM* | 35.5µM* | i | 25.5% | 0.517µM* | u
CC(C)C1C(C#N)=C(N)Oc2n[nH]c(-c3ccc4ccccc4c3)c21 (stereo unspecified) | u | x | 8.2µM* | -3.2% | u | u
COC(=O)C1=CN(C2CC2)C=C(C(=O)OC)C1c1ccc(C(=O)OC)cc1 | i | 2.8%[38.3 µM] | 7.31µM* | u | 4.0% | 0.0%
Cc1cc(S(=O)(=O)Nc2ccc(C(=O)N3CCN(c4ccccc4O)CC3)cc2)ccc1F | i | 2.7% | i | 6.1% | 3.3% | x
C/C=C/c1ccc(OCCCCN2CCN(CC)CC2)c(OC)c1 | i | -1.7% | i | -5.1% | 8.2µM* | u
CN(Cc1ccccc1)C(=S)NC(=O)C1CCCCC1 | i | -0.3% | i | -10.4% | -1.3% | -8.8%
S=C(NCCCN1CCOCC1)NN=C1c2ccccc2-c2ccccc21 | i | 2.2% | i | x | x | 44.7µM*
CN1C[C@H](C(=O)Nc2nccs2)C[C@H]1c1cccc(C(F)(F)F)c1 | x | x | x | x | x | -12.3%[176 µM]
Cc1cccc(N2CCN(C(=O)c3cc4c(=O)n(C)c5ccccc5c4n3C)CC2)c1C | i | 3.5% | i | -2.3% | -1.9% | 226.6%
S=C(NCc1ccc(Cl)cc1)NC1CCN(Cc2ccccc2)CC1 | u | 2.0% | 16.4µM* | u | 16.4µM* | u
COC(=O)CCC(=O)Oc1cc(C)c(C2(c3cc(C(C)C)c(OC(=O)CCC(=O)OC)cc3C)OC(=O)c3ccccc32)cc1C(C)C | x | x | x | x | x | -10.0%
SMILES | KB-3-1 cytotox | PINK1 modulator | KB-V1 MDR tox | MCF10A rereplic | SW480 rerep | 12-LOX inh
COc1ccc(Cn2c(C3CC3)nc3ccc(NC(=O)c4cccnc4)cc3c2=O)cc1 | 5.8µM* | 4.1% | u | 1.3% | u | x
CN1CCN(c2nc(-c3cccc([N+](=O)[O-])c3)nc3ccccc23)CC1 | i | 2.6% | i | 23.1µM* | 23.1µM* | -12.4%
Cc1cc(NC(=O)c2noc3c2CCCC3)nn1Cc1ccc(Cl)cc1 | u | -0.7% | 18.4µM* | -6.2% | 16.7% | -5.4%
Cc1cc2nc(-c3ccc(SCc4ccccn4)nc3)[nH]c2cc1C | i | 0.4% | 16.4µM* | u | u | u
O=C(COC(=O)c1cccc(NC(=O)c2cccs2)c1)c1ccccc1 | x | x | x | x | x | -5.8%
Cc1ccc2c(c1)S/C(=C/c1ccc[n+](CCO)c1)N2C | 2.59µM* | 4.0% | i | 23.2% | -1.3% | u
COc1cccc(-c2nc3c([nH]2)CN(C(C)C(=O)NC2CCCCC2)CC3)c1 (stereo unspecified) | x | x | x | x | x | 167.8%
O=C(Nc1cc([N+](=O)[O-])ccc1Cl)C(Sc1ccccc1)c1ccccc1 (stereo unspecified) | i | 3.6% | 14.6µM* | -5.2% | -2.6% | 15.5%
O=C(NCc1ccc(C(=O)N2CCCCC2)cc1)c1cc2ccccc2oc1=O | x | x | x | x | x | -18.6%
CC(=O)c1ccc(NC(=O)COC(=O)Cc2cccc3ccccc23)cc1 | x | x | x | x | x | 7.2%
CC12CCC(C/C1=N/NC(=O)Nc1ccccc1)C2(C)C (stereo unspecified) | i | 18.8% | i | 21.4% | -9.7% | -1.7%
COc1ccccc1-c1nnc2sc(COc3ccc(Cl)cc3Cl)nn12 | u | -6.8%[38.3 µM] | 18.4µM* | u | 5.2% | -18.4%
CN(C(=O)C(c1ccccc1)c1ccccc1)c1nc2ccccc2o1 | x | x | x | x | x | -25.4%
S=C(NCCc1ccccc1)N1CCC2CC1c1cc(-c3ccc4c(c3)OCO4)ccc12 (stereo unspecified) | i | -0.1% | i | x | x | 28.2µM*
CC1=Nc2cc(C(=O)NCC3CCCO3)ccc2Sc2ccc(C)cc21 (stereo unspecified) | u | 3.9% | i | 2.06µM* | 1.03µM* | 0.0%
Cc1cc(Cn2cc3c4c(cccc42)[C@H](CC(C)C)N[C@H](C(=O)NCc2ccco2)C3)no1 | x | x | x | x | x | 19.0%
O=c1c(CCc2ccccc2)nc2cnc(Nc3ccccc3)nc2n1Cc1cccs1 | x | u | x | x | x | 97.3%
Cc1ccccc1N(C(=O)c1snc(C(N)=O)c1N)C(C)C(=O)NC1CCCCC1 (stereo unspecified) | i | 1.2% | i | u | -5.8% | -15.3%
CCCCc1c(-c2ccccc2OC)ncn1Cc1ccccc1 | x | x | x | x | x | -28.5%
COc1ccc(NC(=O)c2cc3c(N(C)Cc4ccccc4)nc(C)cn3n2)cc1 | x | x | x | x | x | 66.8%
CN1CCN(c2ccccc2NC(=O)c2ccc([N+](=O)[O-])o2)CC1 | x | -0.4% | x | 14.6µM* | 2.31µM* | x
